Screening results (PubChem BioAssay)
Compounds with a hit are over-represented: about 3% of the library has one in this group of screens.
PAFAH1B3 FP inh: PAFAH1B3 enzyme inhibitors, primary screen, biochemical, fluorescence polarization, human | Platelet-activating factor acetylhydrolase IB subunit alpha1 (Homo sapiens), Q15102 | recombinant PAFAH1B3, FP-rhodamine probe | inhibition, % at 3.39 µM | 340,000 tested, 0.28% active | AID 492972, 2010;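 active means inhibition above the screen-wide average of all tested compounds plus 3 SD, cut at about 25% in these data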
Target sequence (Q15102 whole entry, looked up): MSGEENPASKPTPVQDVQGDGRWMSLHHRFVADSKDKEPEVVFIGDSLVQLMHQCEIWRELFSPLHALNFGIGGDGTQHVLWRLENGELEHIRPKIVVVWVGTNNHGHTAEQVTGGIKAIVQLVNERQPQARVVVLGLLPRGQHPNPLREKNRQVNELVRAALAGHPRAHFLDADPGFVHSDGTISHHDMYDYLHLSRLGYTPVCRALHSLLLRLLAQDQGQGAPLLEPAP
PAFAH1B2 FP inh: PAFAH1B2 enzyme inhibitors, primary screen, biochemical, fluorescence polarization, human | Platelet-activating factor acetylhydrolase IB subunit alpha2 (Homo sapiens), P68402 | 340,000 tested, 1.2% active | AID 492953, 2010 | recombinant PAFAH1B2, FP-rhodamine activity probe | inhibition, % at 3.39 µM;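 active means inhibition above the mean of all tested compounds plus 3 SD, cut at about 24% in these data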
Target sequence (P68402 whole entry, looked up): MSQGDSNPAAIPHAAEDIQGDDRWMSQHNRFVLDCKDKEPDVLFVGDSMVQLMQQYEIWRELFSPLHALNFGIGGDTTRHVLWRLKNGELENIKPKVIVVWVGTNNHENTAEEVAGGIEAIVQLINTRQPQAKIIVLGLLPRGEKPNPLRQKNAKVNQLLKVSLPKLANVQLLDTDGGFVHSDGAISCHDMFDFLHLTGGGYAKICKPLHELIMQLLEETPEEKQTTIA
PP5 primary: PP5 phosphatase inhibitors, primary screen, biochemical, fluorescence; purified PP5c, OMFP substrate fluorescence; inhibition, % at 6.7 µM; 320,000 tested, 0.18% active;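 active means inhibition above the campaign's mean inhibition across all tested compounds plus 3 SD, cut at about 9.5% in these data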
Fh CTSL1 inh: Fasciola hepatica cathepsin L1 inhibitors, primary screen, counter-screen for PFM18AAP inhibitor project, biochemical, QFRET, fluorogenic peptide substrate | recombinant F. hepatica cathepsin L1, Z-Leu-Arg-MCA fluorescence | inhibition, % at 5.96 µM | 300,000 tested, 0.49% active;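 active means inhibition above the mean of all tested compounds plus 3 SD, set per screening campaign, cut at about 17% in these data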
pPAFAH FP inh: pPAFAH enzyme inhibitors, primary screen, biochemical, fluorescence polarization, human; Platelet-activating factor acetylhydrolase (Homo sapiens), Q13093; recombinant pPAFAH, FP-rhodamine probe fluorescence polarization; inhibition, % at 3.39 µM; 330,000 tested, 1.5% active; AID 463082, 2010;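 active means inhibition above the mean inhibition across the screen plus 3 SD, cut at about 25% in these data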;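 further: inhibitors block binding of the rhodamine activity-based probe so polarization drops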
PAFAH2 inh: PAFAH2 enzyme inhibitors, primary screen, biochemical, fluorescence polarization, human; recombinant PAFAH2, FP-rhodamine activity probe; inhibition, % at 3.39 µM; Platelet-activating factor acetylhydrolase 2, cytoplasmic (Homo sapiens), Q99487; 340,000 tested, 0.99% active;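 active means inhibition above the mean over all tested compounds plus 3 SD, cut at about 30% in these data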;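 further: inhibitors block probe labeling of enzyme so polarization drops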
pPAFAH confirm: pPAFAH (PLA2G7) enzyme inhibitors, confirmation, biochemical, fluorescence polarization, human | shares compounds with pPAFAH FP inh | recombinant pPAFAH, FP-Rh probe fluorescence polarization | inhibition, % at 3.39 µM | 2,300 tested, 72% active | AID 463230, 2010;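 active means mean inhibition of the triplicate above the hit cutoff set for the earlier primary screen, cut at about 25% in these data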
A number is an active result; - = inactive; . = no result given.

SMILES | PAFAH1B3 FP inh | PAFAH1B2 FP inh | PP5 primary | Fh CTSL1 inh | pPAFAH FP inh | PAFAH2 inh | pPAFAH confirm
Cn1c(=O)c2[nH]c(Cc3cccc4ccccc34)nc2n(C)c1=O | - | - | . | . | . | - | .
O=[N+]([O-])c1ccc(Cl)c2c1C1C=CCC1C(c1ccccn1)N2 (configuration not stated) | - | - | - | - | 37 | - | -
O=C(CSc1ccc2nnc(-c3ccccn3)n2n1)Nc1ccc(F)cc1F | - | - | - | - | - | - | .
CCc1nnc(NC(=O)CCNC(=O)c2ccco2)s1 | - | - | - | - | - | - | .
COc1ccc(-c2c(-c3cc(OC)cc(OC)c3)n(C)c3ccc(-c4ccc5[nH]ccc5c4)cc23)cc1 | - | - | - | . | - | - | .
CCOc1ccc2nc(N/C(N)=N/C(=S)Nc3cccc(C)c3)nc(C)c2c1 | - | - | - | - | - | - | .
CCc1ccc(C2C(C#N)=C(N)Oc3cc(N)ccc32)cc1 (configuration not stated) | - | - | - | - | 59.0 | - | -
O=C(NCC(c1ccco1)N1CCCC1)c1cccc(NS(=O)(=O)c2ccccc2)c1 (configuration not stated) | - | - | - | - | - | - | .
O=C(COc1ccc(Br)cc1)Nc1ccccc1N1CCCC1 | - | - | - | - | 59.0 | - | -
CCCCCN(C(=O)CCC(=O)OCC(=O)N1CCCC(C)C1)c1c(N)n(CCCC)c(=O)[nH]c1=O (configuration not stated) | - | - | - | - | - | - | .
CCc1nc(Nc2ccc(N3CCN(C(C)=O)CC3)cc2)c2oc3ccccc3c2n1 | - | - | - | - | 42 | - | 33
Nc1cc(S(=O)(=O)O)cc2ccc(S(=O)(=O)O)cc12 | - | - | . | . | . | - | .
O=C(O)c1cc(Cl)c2c(c1)[C@@H]1C=CC[C@@H]1[C@H](c1ccc(S(=O)(=O)N3CCOCC3)cc1)N2 | - | - | - | - | 46 | 41 | -
Cc1ccc(-c2oc3ccccc3c(=O)c2O)cc1 | - | - | - | - | - | - | .
CCNc1ccc(Br)cc(C(=O)/C=C/c2ccccc2Cl)c1=O | - | - | - | - | 45.8 | 35.9 | 28.2
C/C(=N\NC(=O)c1cc(O)ccc1O)c1cccc(NC(=O)c2ccc(Cl)cc2)c1 | - | - | - | - | 46 | - | -
CCCCCCc1c(C)c2ccc(OCC(=O)N[C@@H](Cc3ccccc3)C(=O)O)cc2oc1=O | - | - | - | - | 38.3 | - | -
CCc1ccc(CNC(=O)C2CC(=O)N(C3CCCC3)C2)cc1 (configuration not stated) | - | - | - | - | - | - | .
CCOc1ccc(NS(=O)(=O)c2ccc(C(=O)NCC(c3ccc(OC)cc3)N3CCOCC3)cc2)cc1 (configuration not stated) | - | - | - | - | 50 | - | 59
Cc1cc(C)cc(C(=O)NCC(=O)OCc2c(C)noc2C)c1 | - | - | - | - | 37.0 | - | -
Cc1ccccc1C(=O)Nc1cccc(C(=O)N/N=C/c2cc(Cl)cc([N+](=O)[O-])c2O)c1 | - | - | - | - | 38.0 | - | 41.5
C/C(N)=C(/C#N)C(=O)COC(=O)c1cc(C)n(-c2ccc(F)cc2)c1C | - | - | - | - | 36 | - | 28
CC(C)C(NC(=O)c1ccc(C(C)(C)C)cc1)C(=O)Nc1ccc(N2CCOCC2)cc1 (configuration not stated) | - | - | - | . | - | - | .
CC1CCC(NC(=O)CCS(=O)(=O)c2ccc3c(c2)CCN3C(=O)C2CC2)CC1 (configuration not stated) | - | - | - | - | - | - | .
COc1ccccc1/C=C/CN1CCSCC1 | - | - | - | - | - | - | .
SMILES | PAFAH1B3 FP inh | PAFAH1B2 FP inh | PP5 primary | Fh CTSL1 inh | pPAFAH FP inh | PAFAH2 inh | pPAFAH confirm
O=C(Cn1c(=O)n(Cc2ccco2)c(=O)c2c3c(sc21)CCCCC3)c1ccccc1 | - | - | - | - | 36.6 | - | -
Cc1nc2oc3c(NCC4CCCO4)ncnc3c2c2c1COC(C)(C)C2 (configuration not stated) | - | - | - | - | - | - | .
COc1ccc(CCOC(=O)c2ccc(NC(=O)CC#N)cc2)cc1 | - | - | - | - | 53 | - | -
Cc1ccc(N=Nc2ccc(O)c3ncccc23)cc1 | - | - | - | - | 34.6 | - | -
CC(=O)c1ccccc1OC(=O)c1ccc(-c2ccccc2)cc1 | - | - | - | - | - | - | .
N#C/C(=N\Nc1ccc(Cl)c(Cl)c1)C(=O)C1CC1 | . | . | - | - | 40.9 | . | 40.1
COc1ccc(N2C(=NC(=O)C(C)Oc3ccccc3)SC3CS(=O)(=O)CC32)cc1 (configuration not stated) | - | - | - | - | - | - | .
O=C(CSc1nc2nn(-c3ccccc3)c(=O)c-2c2n1CCCCC2)c1ccc(O)c(O)c1 | 28.7 | - | - | . | 71.0 | 85.4 | 85.6
CC1=C(C(=O)OCc2ccccc2)C(c2ccc(-c3ccccc3)cc2)NC(=O)N1CCCCCC(=O)O (configuration not stated) | - | - | - | - | 45.7 | - | 40.8
CCCCCCCc1nn2c(=O)cc(O)nc2s1 | - | - | - | - | 47 | - | -
O=C(NCc1cccnc1)c1ccc(Cl)c(S(=O)(=O)Nc2ccccc2C(=O)NCc2cccnc2)c1 | - | - | - | - | - | - | .
Cc1cccc(N=C2NC(=O)/C(=C/C=C/c3ccco3)S2)c1C | - | - | - | - | 70.7 | 47.7 | 66.3
CC(=O)Nc1cccc(NC(=O)CS(=O)(=O)c2cn(CC(=O)N(C(C)C)C(C)C)c3ccccc23)c1 | - | - | - | - | - | - | .
CC1CN(S(=O)(=O)c2cccc(C(=O)Nc3ccc(S(=O)(=O)NC4=NCCCCC4)cc3)c2)CC(C)O1 (configuration not stated) | - | - | - | - | - | - | .
Cc1ccccc1S(=O)(=O)Cc1ccc(C(=O)NCCCN2CCCC2)o1 | - | - | - | - | 35.3 | - | -
Cc1nc2cc(C(=O)OCC(=O)Nc3cccc(Cl)c3)ccc2n1-c1ccccc1 | - | - | - | - | 43 | 64 | 41
CCOC(=O)c1cc(C#N)c(SCC(N)=O)[nH]c1=O | - | - | - | - | 50.6 | - | -
O=C(COc1ccccc1[N+](=O)[O-])N/N=C/C=C/c1ccco1 | - | - | - | - | - | - | .
COc1cc(/C=C(\C#N)C(=O)c2ccc(O)c(O)c2)cc(I)c1O | - | 85.7 | - | - | 79.2 | 66.6 | 71.1
